Measurements from PubChem BioAssay AID2551 (National Center for Advancing Translational Sciences (NCATS), 2010).
Several values for one entry are separate records, joined by “and”; a condition that tells them apart may be missing. Equal values may be shown once. Out of some 310,000 compounds screened, about 17,000 (5.5%) were called active. Not shown: some 11% with an inconclusive outcome. Calls come from the whole dose curve; as a rule, active = well fitted inhibition curve with a large enough effect; inconclusive = small, poorly fitted or top-dose-only effect, or effect the other way; inactive = no such curve, though single readings can be large or run the other way. Only a selection was taken, and actives are over-represented in it overall. Where a structure was tested more than once in an assay, its records may differ in their call.

These compounds were tested against Nuclear receptor ROR-gamma (Mus musculus) (UniProt P51450) (assay: qHTS for inhibitors of ROR gamma transcriptional activity). Details: Drosophila S2 Gal4-RORgamma UAS-luciferase reporter, 20 h; series mostly up to 53.6 µM; activity change, negative = inhibition: at the top concentration.
Summary of the method: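 ROR gamma transcriptional activity was tracked as Gal4-UAS luciferase output in stably transfected Drosophila Schneider cells, with compound added 1 hr before 700 uM copper sulfate induction and a 20 hr ambient-temperature incubation.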
% is set by controls: 0 for no effect and ±100 for the full control effect; potency is the fitted concentration of half-maximal effect.
Note: nearly all actives have a fitted effect of over 60% in size.

Nuclear receptor ROR-gamma (Mus musculus), sequence (P51450 whole entry, looked up, the tested form may be a part): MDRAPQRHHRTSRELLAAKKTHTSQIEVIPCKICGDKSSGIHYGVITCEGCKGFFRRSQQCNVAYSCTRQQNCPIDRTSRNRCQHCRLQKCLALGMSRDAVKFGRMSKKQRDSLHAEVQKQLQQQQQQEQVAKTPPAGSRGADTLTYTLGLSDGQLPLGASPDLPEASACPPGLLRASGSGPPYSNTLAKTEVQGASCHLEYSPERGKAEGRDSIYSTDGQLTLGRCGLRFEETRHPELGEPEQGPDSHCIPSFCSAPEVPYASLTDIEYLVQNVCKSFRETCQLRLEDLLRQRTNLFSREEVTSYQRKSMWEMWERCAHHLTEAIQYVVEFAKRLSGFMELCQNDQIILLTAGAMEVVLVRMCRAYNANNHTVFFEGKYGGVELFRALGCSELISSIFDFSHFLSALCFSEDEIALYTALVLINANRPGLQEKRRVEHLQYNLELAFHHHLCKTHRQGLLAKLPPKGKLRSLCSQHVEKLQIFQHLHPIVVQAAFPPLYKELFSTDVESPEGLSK

SMILES | activity change, negative = inhibition | Potency
COc1ccc(S(=O)(=O)N2CCN(C)CC2)c(C)c1 | 16.1% [at 1.91 µM] (inactive) | –
COCCOC(=O)c1[nH]c2c(c1C)C(=O)CC(c1ccc(OC)cc1)C2 (centres undefined) | 30.1% (inactive) | –
Cc1cccc(NC(=S)Nc2ccc3cn[nH]c3c2)c1 | -20.5% (inactive) | –
CCCn1cc(S(=O)(=O)c2ccc(C)cc2)c(=O)c2cc(OCC)ccc21 | 0.63% (inactive) | –
COC(=O)Nc1nc2ccc(Sc3ccccc3)cc2[nH]1 | – | inactive and 6.31 µM (active)
O=C(O)c1ccc2c(c1)C(=O)N(NC(=O)c1ccc(O)cc1)C2=O | – | 11.2 µM (active)
O=C(Nc1nnc(C2CC2)s1)c1ccccn1 | – | 1.12 µM (active)
COC(=O)c1cc(S(=O)(=O)NCC2CCN(Cc3ccc(Cl)cc3)CC2)cn1C | -5.73% (inactive) | –
COc1cc(/C=C2/C(=O)ON=C2C)ccc1OCc1ccccc1F | – | 10 µM (active)
O=C(CCS(=O)(=O)c1ccc2c(c1)NC(=O)CS2)NCc1ccccc1Cl | -16.6% (inactive) | –
CCN(CC)C(=O)COc1coc(CN2CCN(Cc3ccccc3)CC2)cc1=O | -0.741% (inactive) | –
COc1cc(OC)c(OC)cc1CN1CCN(C(=O)c2cccc3ccccc23)CC1 | -28.8% (inactive) | –
Cc1ccc(N2C(=O)C3C4C=CC(CC4)C3C2=O)cc1Br (centres undefined) | -11.5% (inactive) | –
CC(=O)N1c2ccc(S(=O)(=O)N3CCC(C(=O)NC4CCCC(C)C4C)CC3)cc2CC1C (centres undefined) | -1.35% (inactive) | –
O=C(Nc1ccccc1Cl)/C(Cl)=C(\Cl)S(=O)c1ccccc1 (centres undefined) | – | 0.891 µM (active)
O=C(Nc1ccc(-c2cscn2)cc1)C1CCCN(Cc2ccc(CO)o2)C1 (centres undefined) | 5.13% (inactive) | –
CCOc1ccccc1/C=N/Nc1nc2ccccc2o1 | – | 6.31 µM (active)
Cn1c(=O)c2c(nc(NCCNC(=O)c3ccco3)n2Cc2ccccc2F)n(C)c1=O | 16.6% (inactive) | –
Cc1ccc([N+](=O)[O-])cc1S(=O)(=O)N1CCCN(C)CC1 | -22.4% (inactive) | –
CNC(=S)N/N=C/c1ccc(N2CCOCC2)s1 | – | 1.26 µM (active)
Cn1nccc1NC(=O)Nc1ccc(OC(F)(F)F)cc1 | 15.9% (inactive) | –
CSc1cccc(NC(=S)N(C(C)C)C(C)c2ccccn2)c1 (centres undefined) | – | 22.4 µM (active)

SMILES | activity change, negative = inhibition | Potency
Cc1ccc(OCC(=O)NNC(=S)NCc2ccccc2)cc1 | – | 1.26 µM (active)
O=C(O)CCn1c(Cc2ccccc2)nc2ccccc21 | -26.5% (inactive) | –
C/C(=N\NC(N)=S)c1ccncc1 | -38.1% (inactive) | –
O=C(Nc1ccc(O)cc1)c1ccc(NC(=O)c2ccco2)cc1 | 7.16% (inactive) | –
Cc1cc(C(=O)NC2CCCc3c2cnn3-c2cccc(C)c2C)c(C)o1 (centres undefined) | -111% (inactive) | –
COc1cc(NS(=O)(=O)c2ccc(NC(=S)NC(=O)c3ccccc3)cc2)nc(OC)n1 | 43.1% (inactive) | –
Cc1ccccc1-n1nnc2c(=O)oc3ccccc3c21 | – | 7.94 µM (active)
CC1CC(C)CN(C(=O)C2CC(=O)N(c3ccc(F)cc3)C2)C1 (centres undefined) | -8.45% (inactive) | –
COc1ccc(N(CC(=O)NCC2CCCO2)C(=O)CCC(=O)Nc2nccs2)c(OC)c1 (centres undefined) | 6.64% (inactive) | –
O=C(O)c1ccccc1C(=O)Nc1nc(-c2ccccc2)cs1 | 20.5% (inactive) | –
COc1cccc(/C=N/NC(=O)c2[nH]nc3c2CCc2ccccc2-3)c1O | – | 0.794 µM (active)
O=C(Cc1cccs1)Nc1ccc([N+](=O)[O-])cc1 | -3.22% (inactive) | –
O=C(NCc1cccs1)c1ccc(Br)o1 | 5.95% (inactive) | –
CNS(=O)(=O)c1cccc(C(=O)NC2CCCc3ccccc32)c1 (centres undefined) | – | inactive
Cc1coc(C)c1C(=O)CC1(O)C(=O)N(C)c2ccc(Cl)cc21 (centres undefined) | 12.2% (inactive) | –
Cc1cc(C)c(C#N)c(SCC(=O)Nc2ccccc2)n1 | -8.89% (inactive) | –
CC(=O)Nc1cccc(NC(=O)CSc2nccn2Cc2ccc(F)cc2)c1 | -10.8% (inactive) | –
C/C(=N\NC(=O)Cc1ccc(F)cc1)c1ccc(F)cc1 | 41.3% (inactive) | –
O=C(c1ccc(S(=O)(=O)N2CCCC2)cc1)N1CCN(c2ccccc2F)CC1 | 5.53% (inactive) | –
CC1CCN(CCCn2c(SCC(=O)NC3CCCC3)nc3ccccc3c2=O)CC1 | -15.6% (inactive) | –
O=C(/C=C/c1ccccc1[N+](=O)[O-])NCC1CCCO1 (centres undefined) | 16.2% [at 10 µM] (inactive) | –
Cc1ccc(C(=O)NC2CCN(C(=O)Nc3ccccc3Cl)CC2)cc1 | -3.35% (inactive) | –

SMILES | activity change, negative = inhibition | Potency
CC(Sc1nnc2c(n1)C1CCC2(C)C1(C)C)C(=O)Nc1ccccc1 (centres undefined) | 8.52% (inactive) | –
COc1cccc2cc(C(N)=O)/c(=N\NC(=O)c3ccccc3)oc12 | – | 7.08 µM (active)
CC(CNC(=O)c1ccc(Br)o1)NC(=O)c1ccc(Br)o1 (centres undefined) | -15% (inactive) | –
C=CCn1c(CCNC(=O)c2cccs2)n[nH]c1=S | – | 17.8 µM (active)
Cc1cc(=O)n2nc(N3CCC(C(=O)Nc4c(F)c(F)c(F)c(F)c4F)CC3)sc2n1 | 8.27% (inactive) | –
Cc1cccc(C(=O)N2CCCN(C(=O)c3cccc(C)c3)CC2)c1 | 14.8% (inactive) | –
Cc1ccc(S(=O)(=O)NCCC(=O)Nc2cccc(S(N)(=O)=O)c2)cc1C | -17.4% (inactive) | –
CNC(=S)N1N=C(c2ccccc2)CC1c1ccc(Br)cc1 (centres undefined) | – | 11.2 µM (active)
CCN1C(=S)N[C@@H](c2cccc(C(F)(F)F)c2)C(C(=O)OC)=C1C | -38.5% (inactive) | –
S=C(NCCc1ccccc1)Nc1ccccc1 | – | 3.16 µM (active)
O=c1c2ccccc2nc2n1C1(CCCCC1)Cc1ccccc1-2 | 13.3% (inactive) | –
O=C(N/N=C/c1ccco1)c1ccc(NC(=O)C2CC2)cc1 | 15% (inactive) | –
Cc1cc(C(=O)NCCCc2ccccc2)no1 | 17.6% (inactive) | –
O=C(Oc1ccc(-c2nc(-c3ccccn3)no2)cc1)c1ccccc1 | 1.49% (inactive) | –
Cc1ccc(C2CCN(C(=S)Nc3cccc(Cl)c3)C2)cc1 (centres undefined) | – | 10 µM (active)
CCOC(=O)c1ccc(NC(=O)c2nc[nH]c2C(=O)NCc2ccccc2)cc1 | – | 3.55 µM (active)
CC1CCCCN1CCCNc1ccc(C(CC(N)=O)NC(=O)c2ccccc2)cc1[N+](=O)[O-] (centres undefined) | -13.3% (inactive) | –
COc1ccccc1NC(=O)Nc1nnc(Cc2ccc(F)cc2)s1 | 7.65% (inactive) | –
Cc1nn(CC(=O)Nc2nc3ccccc3s2)c(C)c1[N+](=O)[O-] | 5.91% (inactive) | –
Cc1ccc(NC(=O)c2cc(-c3ccccc3O)n[nH]2)cc1C | -21.9% (inactive) | –
Cc1ccc(C(=O)N/N=C\c2cc(Br)c(Br)o2)cn1 | – | 11.2 µM (active)
COc1cccc(NC(=S)NC(=O)c2c(Cl)c(C)nn2C)c1 | – | 3.55 µM (active)

SMILES | activity change, negative = inhibition | Potency
COc1cccc(CNS(=O)(=O)c2ccc3c(c2)N(C(C)=O)CCS3)c1 | 29.6% (inactive) | –
C=CCNC(=O)c1csc(-c2ccccc2)n1 | 12.6% (inactive) | –
Cc1cccc(C)c1N1C(=O)CN(Cc2ccccc2)C1=S | -9.65% (inactive) | –
Cc1cc(Cl)c(S(=O)(=O)NCc2cccnc2)cc1OCC(N)=O | 8.15% (inactive) | –
CC(C)CNC(=O)C(=O)NCc1ccccc1 | -0.503% (inactive) | –
Cc1cc(C)c(S(=O)(=O)c2cc(F)ccc2C)c(=O)[nH]1 | 4.32% (inactive) | –
Cc1nn(-c2ccccc2)c2c1c(C)c(CCC(=O)NCC1CCCO1)c(=O)n2C (centres undefined) | -11.4% (inactive) | –
Cc1scc(C(=O)NNC(=S)NCC(C)C)c1C | – | 1.78 µM (active)
CCCC(=O)N(CCN1CCOCC1)c1nc2ccc(OCC)cc2s1 | 4.81% (inactive) | –
CCOc1ccc(N(CC(=O)NCCc2ccc(F)cc2)S(=O)(=O)c2ccccc2)cc1 | 14.9% (inactive) | –
CCCn1c(=S)[nH]c2ccc(C(F)(F)F)cc21 | 15.4% (inactive) | –
Cc1cccc(C(=O)Nc2nnc(S(=O)(=O)N3CCCCCC3)s2)c1 | 16.9% (inactive) | –
CC(=O)N1CCOc2ccc(S(=O)(=O)N3CCN(c4cccc(C(F)(F)F)c4)CC3)cc21 | 30.8% (inactive) | –
COCCn1c(C)cc(C(=O)CSc2ncnc3sc4c(c23)CCC4)c1C | 2.15% (inactive) | –
CCn1c(=O)n(CC)c2cc(N3CCCC3)c(NC(=O)c3ccccc3Br)cc21 | 2.25% (inactive) | –
CCOC(=O)C(=O)Nc1nc(-c2ccccc2)c(CC)s1 | -31.4% (inactive) | –
COc1ccc(CNc2nc3c(c(=O)[nH]c(=O)n3C)n2Cc2ccccc2)cc1 | 8.46% (inactive) | –
Cc1ccc(C(=O)Nc2ccc(NC(=O)c3cccs3)cc2)c(C)c1 | -39.8% (inactive) | –
COCC(C)n1c(C)cc(C(=O)CSc2cc(C)c3ccccc3n2)c1C (centres undefined) | -19.8% (inactive) | –
CC1CC(C)CN(CCOc2cccc3ccccc23)C1 (centres undefined) | -13.7% (inactive) | –
COc1cc(/C=N/NC(=O)c2cccnc2)ccc1OC(=O)c1cccc(Br)c1 | – | 11.2 µM (active)
O=S(=O)(Oc1ccccc1C(=S)N1CCOCC1)c1ccc(Cl)cc1 | -1.78% (inactive) | –

SMILES | activity change, negative = inhibition | Potency
CNC(=O)NC(=O)CSc1nnc(-c2ccc(F)cc2)n1CC1CCCO1 (centres undefined) | 10.2% (inactive) | –
Cc1ccccc1OCC(=O)N(Cc1cccc(F)c1)C1CCS(=O)(=O)C1 (centres undefined) | 16.9% (inactive) | –
CCOc1cc(NC(=O)c2ccccc2C(=O)O)c(OCC)cc1NC(=O)c1ccccc1F | 19.6% [at 1.91 µM] (inactive) | –
COc1ccc(CN2CC(C(=O)NC3CCCCC3)CC2=O)cc1 (centres undefined) | 1.66% (inactive) | –
CC(C)C[C@@H](COc1ccccc1)N1CCN(CC(C)C)CCC1=O | 5.12% (inactive) | –
COc1cccc(C(=O)OCc2cc(=O)oc3c(C)c(C)ccc23)c1OC | 2.33% (inactive) | –
CC(C)C[C@H](NC(=O)N1CC(=O)Nc2ccccc21)C(=O)N[C@H](Cc1ccccc1)C(=O)O | -9.76% (inactive) | –
O=C1N=C(N2CCCC2)S/C1=C\c1cccc(Br)c1 | 26.8% (inactive) | –
COc1cc(/C=N/Nc2nc3ccccc3s2)ccc1O | -23% (inactive) | –
C/C(=N\NC(=O)Cc1ccc(Br)cc1)c1cccnc1 | 19.1% (inactive) | –
CCCCC(CC)CNC(=O)CCCCn1c(=O)[nH]c2ccsc2c1=O (centres undefined) | -18.2% (inactive) | –
Cc1ccc(NS(=O)(=O)c2ccc(-c3ccc(=O)[nH]n3)o2)c(C)c1 | 18.7% (inactive) | –
COc1ccc(OCc2cc(C(=O)N3CCCC3)no2)c2ccccc12 | -2.3% (inactive) | –
O=C(NNC1=NCCC1)c1cccc(S(=O)(=O)N2CCCCC2)c1 | – | 12.6 µM (active)
Cc1ccc(S(=O)(=O)N2CCOCC2)cc1C(=O)NCc1ccc(F)cc1 | 28.3% (inactive) | –
CC(C)n1c(=O)[nH]c2cc(C(=O)Nc3ccccc3)ccc21 | – | 7.94 µM (active)
CN(C(=O)c1cccc(OC2CCN(S(=O)(=O)N(C)C)CC2)c1)C1CCOC1 (centres undefined) | 10.1% (inactive) | –
Cc1nc(-c2ccc(F)cc2)c(CC(=O)N2CCN(S(=O)(=O)c3ccc(F)cc3)CC2)s1 | 33.3% (inactive) | –
Cc1ccc(NC(=O)C2CC2c2ccccc2)cc1 (centres undefined) | 44.6% (inactive) | –
CCOc1ccc(CCNC(=O)Nc2ccccc2)cc1OCC | 7.93% (inactive) | –
CC(C)C[C@H](NC(=O)C1CCC(CNC(=O)[C@@H]2CCCN2C(=O)OC(C)(C)C)CC1)C(=O)O (some centres undefined) | -27.2% (inactive) | –
